Assay [1] is described as follows: qHTS assay to identify small molecule antagonists of the estrogen receptor alpha (ER-alpha) signaling pathway using the BG1 cell line in the presence of 0.1 nM 17-beta-estradiol - cell viability counter screen (AID 1259241). Note: nearly all actives have a fitted effect of over 40% in size. Put shortly:
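In this screen, hormone-deprived VM7Luc4E2 cells were seeded at 4,000 per well, dosed with compound and 0.1 nM estradiol final, and incubated 22 hr at 37C and 5% CO2; fluorogenic live-cell protease signal reported viability.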
On the technique in general: qHTS replaces the single test concentration by a dilution series.

The nature of assay [2]: qHTS assay to identify small molecule antagonists of the androgen receptor (AR) signaling pathway using the MDA cell line in the presence of 0.5 nM R1881 - cell viability counter screen (AID 1259242). Note: nearly all actives have a fitted effect of over 45% in size. The essentials: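 R1881 at 0.5 nM final stimulated MDA-kb2 cells during 16 hr compound treatment at 37C. Cytotoxicity read: CellTiter-Fluor fluorescence after 30 min.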
The target in assay [3] is Androgen receptor (Homo sapiens) (UniProt P10275). The experiment in a line: qHTS assay to identify small molecule antagonists of the androgen receptor (AR) signaling pathway using the MDA cell line in the presence of 0.5 nM R1881 (AID 1259243). Note: nearly all actives have a fitted effect of over 50% in size. The essentials: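 We exposed MDA-kb2 cells to compounds under 0.5 nM R1881 stimulation for 16 hr at 37C and quantified MMTV-driven luciferase by luminescence.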

Assay [4] is described as follows: qHTS assay to identify small molecule HDAC inhibitors (AID 1259364).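 Note: wild-type HCT-116 cells with endogenous class I/II HDAC activity; top concentration of the series differs between compounds; nearly all actives have a fitted effect of over 45% in size.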 Put shortly:
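Relative class I and II HDAC activity is taken from the luminogenic signal in HCT-116 cells, with compound exposure 2 hr and reagent development 30 min at room temperature.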

Assay [5] is described as follows: qHTS assay to identify small molecule HDAC inhibitors - cell viability counter screen (AID 1259365). Note: series mostly up to about 92 µM; nearly all actives have a fitted effect of over 50% in size. The essentials:
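Measured quantity is CellTiter-Glo luminescence from wild-type HCT-116 cells after compound incubation of 2hr at 37C, 5% CO2; reagent developed 30min at room temperature.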

A short description of assay [6]: qHTS assay to identify small molecule agonists of the sonic hedgehog signaling (Shh) pathway - cell viability counter screen (AID 1259366). Note: nearly all actives have a fitted effect of over 50% in size. Put shortly:
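In quantitative high-throughput format, 3T3 Gli1-Luc cells were exposed to compounds for 24hr and multiplexed for viability using CellTiter-Fluor, incubated 1hr at 37C before the fluorescence read.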

The nature of assay [7]: qHTS assay to identify small molecule antagonists of the sonic hedgehog signaling (Shh) pathway - cell viability counter screen (AID 1259367). Note: nearly all actives have a fitted effect of over 55% in size. Note: potency is the fitted concentration of half-maximal effect. Put shortly:
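NIH/3T3-derived Gli1-Luc reporter cells, 2,000/well, plated 4 hr before compound addition, then stimulated with conditioned medium for 24 hr at 37C. Viability measured in the same wells by CellTiter-Fluor fluorescence, reagent added at 23 hr for 1 hr.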

Assay [8] can be described thus: qHTS assay to identify small molecule agonists of the sonic hedgehog signaling (Shh) pathway (AID 1259368; calls by dose curve;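 note: NIH/3T3-derived 3T3Gli1-Luc cells carrying a stable Gli1-driven firefly luciferase reporter; series mostly up to about 92 µM; nearly all actives have a fitted effect of over 15% in size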). Put shortly:
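Mouse fibroblast (NIH/3T3) reporter cells with stably integrated Gli1-Luc were treated 24 hr with compound; firefly luciferase luminescence served as the read-out.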

Assay [9] concerns the target Estrogen receptor (Homo sapiens) (UniProt P03372). The experiment in a line: qHTS assay to identify small molecule antagonists of the estrogen receptor alpha (ER-alpha) signaling pathway using the BG1 cell line in the presence of 0.1 nM 17-beta-estradiol (AID 1259244). Note: nearly all actives have a fitted effect of over 50% in size. Put shortly:
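VM7Luc4E2; 4xERE-luciferase; 0.1 nM E2 final; 22 h co-incubation, 37C; ONE-Glo luminescence after 30 min at room temperature.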

A short description of assay [10]: qHTS assay to identify small molecule phospholipidosis (PLD) inducers (AID 1259344; active = well fitted curve in the direction sought with a large enough effect; an effect the other way counts as inactive or inconclusive). The essentials:
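HepG2 cells, 900/well, treated with compound plus LipidTOX Red for 24 h at 37 C; amiodarone positive and DMSO negative controls. Fixed with paraformaldehyde/Hoechst, then high-content imaging scored LipidTOX pit count and integrated intensity per well and per cell.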

SMILES strings stand for the structures. Several values for one entry are separate records, joined by “and”; a condition that tells them apart may be missing. Equal entries are not always repeated. Inconclusive results are not listed. Where a structure was tested more than once in an assay, its records may differ in their call. Activity calls are given as the source filed them. Unless noted, calls come from the whole dose curve; as a rule, active = well fitted curve in the direction sought with a large enough effect in the repeat runs; inconclusive = weak or mixed curves; inactive = no such curve, though single readings can be large; an effect the other way counts as inactive or inconclusive.

Sequence of Estrogen receptor (Homo sapiens) (P03372 whole entry, looked up): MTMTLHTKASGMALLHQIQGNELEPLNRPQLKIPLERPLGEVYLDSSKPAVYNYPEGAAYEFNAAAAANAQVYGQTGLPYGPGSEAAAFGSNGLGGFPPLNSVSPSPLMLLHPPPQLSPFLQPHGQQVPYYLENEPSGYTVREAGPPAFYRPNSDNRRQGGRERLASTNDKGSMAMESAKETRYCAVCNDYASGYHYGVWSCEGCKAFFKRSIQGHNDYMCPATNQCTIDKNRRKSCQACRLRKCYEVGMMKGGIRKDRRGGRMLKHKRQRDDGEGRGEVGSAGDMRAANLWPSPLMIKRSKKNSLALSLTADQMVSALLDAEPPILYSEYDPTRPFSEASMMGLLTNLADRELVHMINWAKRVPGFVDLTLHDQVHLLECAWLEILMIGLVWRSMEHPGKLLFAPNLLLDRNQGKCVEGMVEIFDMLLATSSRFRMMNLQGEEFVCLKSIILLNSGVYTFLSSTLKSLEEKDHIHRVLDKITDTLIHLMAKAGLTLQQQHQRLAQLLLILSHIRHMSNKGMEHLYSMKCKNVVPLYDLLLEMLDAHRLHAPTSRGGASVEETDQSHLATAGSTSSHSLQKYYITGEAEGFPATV
Sequence of Androgen receptor (Homo sapiens) (P10275 whole entry, looked up): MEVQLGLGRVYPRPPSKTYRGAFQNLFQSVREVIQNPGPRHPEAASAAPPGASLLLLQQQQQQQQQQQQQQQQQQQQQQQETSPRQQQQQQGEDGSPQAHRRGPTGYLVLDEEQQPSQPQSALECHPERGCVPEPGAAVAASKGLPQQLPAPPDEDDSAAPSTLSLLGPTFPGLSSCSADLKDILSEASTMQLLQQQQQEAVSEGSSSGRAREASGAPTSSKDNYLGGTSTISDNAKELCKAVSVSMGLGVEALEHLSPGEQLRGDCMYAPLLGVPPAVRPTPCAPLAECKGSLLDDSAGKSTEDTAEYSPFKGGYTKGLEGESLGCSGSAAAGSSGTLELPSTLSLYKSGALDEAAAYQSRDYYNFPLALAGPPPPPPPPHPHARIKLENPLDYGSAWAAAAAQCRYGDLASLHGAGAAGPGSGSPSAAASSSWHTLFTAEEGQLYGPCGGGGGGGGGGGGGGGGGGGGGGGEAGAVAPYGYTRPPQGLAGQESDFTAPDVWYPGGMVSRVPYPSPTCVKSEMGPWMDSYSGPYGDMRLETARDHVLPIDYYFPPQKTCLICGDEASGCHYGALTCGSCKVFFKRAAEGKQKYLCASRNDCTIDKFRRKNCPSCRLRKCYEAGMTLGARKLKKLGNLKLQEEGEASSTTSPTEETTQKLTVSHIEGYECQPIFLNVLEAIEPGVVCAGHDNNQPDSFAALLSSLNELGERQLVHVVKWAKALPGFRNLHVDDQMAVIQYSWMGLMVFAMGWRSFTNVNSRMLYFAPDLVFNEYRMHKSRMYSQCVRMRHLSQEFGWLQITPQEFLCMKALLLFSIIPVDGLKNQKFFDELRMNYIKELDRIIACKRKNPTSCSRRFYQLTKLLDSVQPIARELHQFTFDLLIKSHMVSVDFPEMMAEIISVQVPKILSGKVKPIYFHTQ

As to `CCCCC(CC)COC(=O)c1ccc(C(=O)OCC(CC)CCCC)cc1` (stereo unspecified), the Potency entry in [1], in assay [2], in [3], in [4], in assay [5] and in assay [6] was “inactive” throughout. Moreover, the Potency entry in assay [7] and in [8] was “inactive” each time.
Consider `C=CC(=O)NCOCCCC`, for which the Potency entry in [1], in assay [2], in assay [9], in assay [4], in assay [5] and in [6] was “inactive” throughout. Further, the Potency entry in [7] and in assay [8] was “inactive” each time.
With `Cc1ccc(C(C)C)cc1`, the Potency entry in assay [1], in [2], in assay [3], in assay [9], in [4] and in assay [5] was “inactive” throughout. Besides, the Potency result in [6], in assay [7] and in assay [8] was “inactive” each time.
On to `CCCN(CCC)C(=O)SCC`, for which the Potency entry in assay [1], in assay [2], in assay [3], in assay [9], in assay [4] and in assay [5] was “inactive” in each case. Also, the Potency result in [6], in [7] and in [8] was “inactive” in each case.
For `OCC(CO)(CO)CO`, the Potency result in [1], in [2], in assay [9], in assay [4], in [5] and in assay [6] was “inactive” in each case. The Potency entry in assay [7] and in [8] was “inactive” in each case.
`COc1c(Cl)ccc(Cl)c1C(=O)O`: the Potency result in [1], in [2], in assay [9], in assay [4], in [5] and in [6] was “inactive” throughout. The Potency entry in assay [7] and in assay [8] was “inactive” throughout.
On to `COCN(COC)c1nc(N(COC)COC)nc(N(COC)COC)n1`, for which the Potency result in assay [1], in assay [2], in assay [9], in assay [4], in assay [5] and in assay [6] was “inactive” throughout. Further, the Potency entry in assay [7] and in assay [8] was “inactive” throughout.
Regarding `CCCCCCCCC(=O)O`, the Potency result in [1], in assay [2], in assay [9], in assay [4], in assay [5] and in assay [6] was “inactive” each time. Besides, the Potency result in [7] and in assay [8] was “inactive” each time.
In the case of `O=C(O)C1=NN(c2ccc(S(=O)(=O)O)cc2)C(=O)C1`, the Potency result in [1], in [2], in assay [9], in [4], in [5] and in assay [6] was “inactive” each time. The Potency result in [7] and in assay [8] was “inactive” each time.
For `CCc1cccc(O)c1`, the Potency entry in assay [1], in assay [2], in assay [9], in [4], in [5] and in [6] was “inactive” each time. Moreover, the Potency entry in assay [7] and in assay [8] was “inactive” in each case.
In the case of `CC(=O)OC/C=C(\C)CCC=C(C)C`, the Potency entry in assay [1], in [2], in [9], in assay [4], in [5] and in assay [6] was “inactive” throughout. In addition, the Potency result in assay [7] and in assay [8] was “inactive” each time.
`CCCCCCCCCCCC(=O)N(C)CC(=O)O`: the Potency result in assay [1], in assay [2], in assay [9], in assay [4], in [5] and in assay [6] was “inactive” each time. Also, the Potency entry in assay [7] and in assay [8] was “inactive” each time.
With `OCC(O)CS` (stereo unspecified), the Potency result in [1], in [2], in assay [3], in assay [9], in assay [5] and in assay [6] was “inactive” in each case. Also, the Potency entry in assay [7] and in assay [8] was “inactive” each time. Besides, the molecule was classed as inactive in assay [10].
In the case of `Cc1cc(CC(=O)O)n(C)c1C(=O)c1ccc(Cl)cc1`, the Potency result in [1], in assay [2], in [4], in [5], in assay [6] and in assay [7] was “inactive” throughout. In addition, the Potency result in [8] was “inactive”. In [10], the molecule was classed as inactive.
As to `NC1CCCCC1N` (stereo unspecified), the Potency entry in assay [1], in assay [2], in assay [5], in assay [6], in [7] and in [8] was “inactive” in each case.
Consider `CCCCCC(C)=O`, for which the Potency entry in assay [1], in [2], in assay [4], in assay [5], in assay [6] and in [8] was “inactive” each time. In [7], the Potency result was “inactive and 54.5 µM (active)”.
For `CC(=O)OCc1ccc2c(c1)OCO2`, the Potency result in assay [1], in [2], in [4], in assay [5], in assay [6] and in assay [7] was “inactive” each time. For the same molecule, in [8], the Potency result was “inactive”.
With `CCn1cc(C(=O)O)c(=O)c2cc3c(cc21)OCO3`, the Potency result in [1], in assay [2], in assay [5], in assay [6], in assay [7] and in assay [8] was “inactive” throughout. The call in assay [10] was inactive.
In the case of `CC(C)(CO)CO`, the Potency result in assay [2], in assay [3], in assay [9], in assay [4], in assay [5] and in [6] was “inactive” in each case. Besides, the Potency result in assay [7] and in assay [8] was “inactive” each time.
With `Cc1ncc(CO)c(CO)c1O`, the Potency result in [1], in assay [2], in assay [4], in assay [5], in assay [6] and in [7] was “inactive” each time. The Potency entry in assay [8] is “inactive”. Further, the outcome in [10] was inactive.
Regarding `Cc1ccccc1C=O`, the Potency result in [1], in assay [2], in [9], in assay [5], in assay [6] and in [7] was “inactive” throughout. In addition, in assay [8], the Potency entry is “inactive”.
Take `COC(=O)/C=C\C(=O)OC`: the Potency entry in [1], in assay [2], in assay [4], in assay [5], in assay [6] and in [7] was “inactive” in each case. For the same molecule, the Potency result in assay [8] was “inactive”.
For `Clc1cccc(Cl)c1NC1=NCCN1`, the Potency result in assay [1], in assay [2], in [5], in assay [6], in [7] and in [8] was “inactive” each time. For the same molecule, the result in assay [10] was inactive.
Consider `CCCOC(=O)NCCCN(C)C`, for which the Potency entry in assay [1], in assay [2], in assay [5], in assay [6], in assay [7] and in assay [8] was “inactive” in each case.
Turning to `OCCOCCOCCOCCOCCO`, the Potency result in [1], in assay [2], in assay [4], in [5], in assay [6] and in assay [7] was “inactive” throughout. For the same molecule, the Potency result in assay [8] was “inactive”.
`Brc1ccc(Oc2ccc(Br)cc2)cc1`: the Potency result in assay [1], in assay [2], in [4], in [5], in [6] and in assay [7] was “inactive” in each case. The Potency entry in assay [8] was “inactive”.
For `C=C(C)CC(C)(C)C`, the Potency entry in assay [1], in assay [2], in [4], in [5], in assay [6] and in assay [7] was “inactive” throughout. The Potency entry in assay [8] is “inactive”.
